The results in this text go back to PubChem BioAssay (NCATS).

SMILES strings stand for the structures. Results filed as inconclusive are left out. The source made the active and inactive calls. Unless noted, calls come from the whole dose curve; as a rule, active = well fitted curve in the direction sought with a large enough effect; inconclusive = small, poorly fitted or top-dose-only effect, or another doubt; inactive = no such curve, though single readings can be large; an effect the other way counts as inactive or inconclusive. Starred links: 1 amine or outer side, 2 acyl side, 3 side chain; linkers in the order of their positions; H or OH if unused. Positions of bridges follow the written chain, without caps; N, C: chain ends. Non-standard residues stand in square brackets, D forms with d. Residues, ends and D or L forms follow the SMILES beside them. *: point of attachment. X1 = NC1=N[C@@H](O)C[C@@H]([C@@H](N[*:1])C(=O)[*:2])N1; ΔAla(Z-3-ureido) = NC(=O)N/C=C(\N)C(=O)O; β3hOrn = NCCC[C@H](N)CC(=O)*; Dap = NC[C@H](N)C(=O)O

Experiment [1] is described as follows: qHTS Assay for Lipid Storage Modulators (AID 1519; calls by dose curve; for activity change, negative = inhibition: % is set by controls: 0 for no effect and ±100 for the full control effect). To be noted: Drosophila S3 cells, BODIPY lipid droplet/cell ratio, laser cytometry, cells loaded with oleic acid; for activity change, negative = inhibition: at 25.7 µM (top of the series). The method, boiled down: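 Cells seeded at 5,000 per well were treated with compounds over a concentration series and loaded with oleic acid (400 uM, as added). Lipid droplet fluorescence (488 nm excitation, 500-530 nm channel) was read by laser-scanning cytometry and normalized to 20 uM Triacsin C.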
A general note: qHTS replaces the single test concentration by a dilution series.

The target in experiment [2] is ATP-dependent 6-phosphofructokinase (Trypanosoma brucei brucei) (UniProt O15648). As to the kind of experiment: qHTS Assay to Find Inhibitors of T. brucei phosphofructokinase: hit validation (AID 492961). Note: % is set by controls: 0 for no effect and ±100 for the full control effect. To be noted: T. brucei PFK, ADP-Glo luminescence; series mostly up to 24.3 µM. The method, boiled down:
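Luminescence from ADP-Glo reports ADP generated as T. brucei PFK (1.25 nM) phosphorylates 0.5 mM fructose-6-phosphate using 0.1 mM ATP. Reactions ran 45 min at room temperature, pH 8.0.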

Experiment [3] concerns the target Luciferin 4-monooxygenase (Photinus pyralis) (UniProt P08659). As to the kind of experiment: Biochemical firefly luciferase enzyme assay for NPC (AID 624030).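 Note: purified P. pyralis luciferase at 10 nM with luciferin and ATP substrate; 0% = DMSO and -100% = full luciferase inhibition by PTC124 control; nearly all actives have a fitted effect of over 70% in size.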 To be noted: purified P. pyralis luciferase, luminescence, 5 min; series mostly up to 24.9 µM. A digest of the protocol: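 Purified P. pyralis luciferase at 10 nM in 50 mM Tris Acetate (final), luminescence read within 5 minutes of enzyme addition to compounds. Activity normalised to PTC124 versus DMSO; concentration-response curves classed by r2, magnitude and activity.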

A short description of experiment [4]: qHTS profiling for inhibitors of Plasmodium falciparum proliferation (AID 504749).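 Note: 0% = DMSO vehicle and full inhibition = artemisinin control; nearly all actives have a fitted effect of over 60% in size.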 To be noted: P. falciparum in erythrocytes, SYBR Green DNA, 72 h, at 12.8 µM (top of the series). A digest of the protocol:
(§1)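 Readout was DNA-dye fluorescence from lysed cultures, ex 485/em 535 nm. Parasitized red cells had grown 72 h with compound; data scaled between 0.29 uM artemisinin and DMSO wells and corrected using vehicle-only plates.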

The test system of another experiment is 3D7. The experiment is described as above. To be noted: P. falciparum in erythrocytes, SYBR Green DNA, 72 h; series mostly up to 12.8 µM. The method, boiled down:
as §1

For the next experiment, the system named is C2A. The experiment is described as above. To be noted: P. falciparum in erythrocytes, SYBR Green DNA, 72 h; series mostly up to 12.8 µM. A digest of the protocol:
as §1

The test system of the next experiment is CP201. Described as above. To be noted: P. falciparum in erythrocytes, SYBR Green DNA, 72 h; series mostly up to 12.8 µM. A digest of the protocol: as §1
The test system of a further experiment is CP211. The description is as above. To be noted: P. falciparum in erythrocytes, SYBR Green DNA, 72 h; series mostly up to 12.8 µM. The method, boiled down: as §1
For a further experiment, the system named is CP237. Described as above. To be noted: P. falciparum in erythrocytes, SYBR Green DNA, 72 h; series mostly up to 12.8 µM. The method, boiled down: as §1
The subject of the next experiment is CP252. Described as above. To be noted: P. falciparum in erythrocytes, SYBR Green DNA, 72 h; series mostly up to 12.8 µM. The method, boiled down: as §1
In the next experiment the test system is CP262. The experiment is described as above. The settings on record: P. falciparum in erythrocytes, SYBR Green DNA, 72 h; series mostly up to 12.8 µM. A digest of the protocol:
as §1

The next experiment has as its system CP268. Described as above. The settings on record: P. falciparum in erythrocytes, SYBR Green DNA, 72 h; series mostly up to 12.8 µM. A digest of the protocol:
as §1

For a further experiment, the system named is CP305. The description is as above. To be noted: P. falciparum in erythrocytes, SYBR Green DNA, 72 h; series mostly up to 12.8 µM. A digest of the protocol: as §1
For a further experiment, the system named is CP315. Described as above. The settings on record: P. falciparum in erythrocytes, SYBR Green DNA, 72 h; series mostly up to 12.8 µM. The method, boiled down:
as §1

Another experiment has as its system CP329. The experiment is described as above. The settings on record: P. falciparum in erythrocytes, SYBR Green DNA, 72 h; series mostly up to 12.8 µM. A digest of the protocol:
as §1

Another experiment relates to HB3. The experiment is described as above. The settings on record: P. falciparum in erythrocytes, SYBR Green DNA, 72 h; series mostly up to 12.8 µM. A digest of the protocol:
as §1

The subject of another experiment is JCK. The experiment is described as above. To be noted: P. falciparum in erythrocytes, SYBR Green DNA, 72 h; series mostly up to 12.8 µM. The method, boiled down: as §1
For another experiment, the system named is PAD. Described as above. The settings on record: P. falciparum in erythrocytes, SYBR Green DNA, 72 h; series mostly up to 12.8 µM. A digest of the protocol: as §1
For the next experiment, the system named is PC49. The experiment is described as above. To be noted: P. falciparum in erythrocytes, SYBR Green DNA, 72 h; series mostly up to 12.8 µM. The method, boiled down:
as §1

The target of experiment [5] is Ubiquitin carboxyl-terminal hydrolase 1 (Homo sapiens) (UniProt O94782). As to the kind of experiment: Inhibitors of USP1/UAF1: Pilot qHTS (AID 504865).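 Note: rhodamine fluorescence freed from ubiquitin-rhodamine substrate followed over time; top concentration of the series differs between compounds; % is set by controls: 0 for no effect and ±100 for the full control effect; nearly all actives have a fitted effect of over 35% in size.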 To be noted: purified USP1/UAF1, Ub-rhodamine cleavage fluorescence; series mostly up to 114 µM. The method, boiled down:
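In 50mM HEPES pH 7.8 containing 0.5mM EDTA, 1mM TCEP, 0.1 mg/ml BSA and 0.01% Tween-20, 1nM USP1/UAF1 is exposed to compound for 15 min, then Ub-Rho (150nM final) is added and fluorescence is read over time.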

[6] abbreviates: measured here: cell count channel max response.
Setting [7] is: measured here: lipid channel max response.

Luciferin 4-monooxygenase (Photinus pyralis), sequence (P08659 whole entry, looked up): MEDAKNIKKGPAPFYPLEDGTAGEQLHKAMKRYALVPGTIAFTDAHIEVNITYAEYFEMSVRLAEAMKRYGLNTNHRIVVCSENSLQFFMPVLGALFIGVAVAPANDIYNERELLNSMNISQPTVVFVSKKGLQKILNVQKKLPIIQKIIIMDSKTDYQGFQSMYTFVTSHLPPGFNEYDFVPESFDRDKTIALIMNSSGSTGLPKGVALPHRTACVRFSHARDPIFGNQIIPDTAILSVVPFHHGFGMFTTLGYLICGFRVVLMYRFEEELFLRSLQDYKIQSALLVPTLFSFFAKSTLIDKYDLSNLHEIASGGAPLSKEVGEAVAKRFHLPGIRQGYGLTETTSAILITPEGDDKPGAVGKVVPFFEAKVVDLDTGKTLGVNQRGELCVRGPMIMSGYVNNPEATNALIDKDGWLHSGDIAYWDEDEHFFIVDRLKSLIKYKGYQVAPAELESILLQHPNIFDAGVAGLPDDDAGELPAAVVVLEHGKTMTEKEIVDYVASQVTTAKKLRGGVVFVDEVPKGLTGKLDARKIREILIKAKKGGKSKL
Ubiquitin carboxyl-terminal hydrolase 1 (Homo sapiens), sequence (O94782 whole entry, looked up): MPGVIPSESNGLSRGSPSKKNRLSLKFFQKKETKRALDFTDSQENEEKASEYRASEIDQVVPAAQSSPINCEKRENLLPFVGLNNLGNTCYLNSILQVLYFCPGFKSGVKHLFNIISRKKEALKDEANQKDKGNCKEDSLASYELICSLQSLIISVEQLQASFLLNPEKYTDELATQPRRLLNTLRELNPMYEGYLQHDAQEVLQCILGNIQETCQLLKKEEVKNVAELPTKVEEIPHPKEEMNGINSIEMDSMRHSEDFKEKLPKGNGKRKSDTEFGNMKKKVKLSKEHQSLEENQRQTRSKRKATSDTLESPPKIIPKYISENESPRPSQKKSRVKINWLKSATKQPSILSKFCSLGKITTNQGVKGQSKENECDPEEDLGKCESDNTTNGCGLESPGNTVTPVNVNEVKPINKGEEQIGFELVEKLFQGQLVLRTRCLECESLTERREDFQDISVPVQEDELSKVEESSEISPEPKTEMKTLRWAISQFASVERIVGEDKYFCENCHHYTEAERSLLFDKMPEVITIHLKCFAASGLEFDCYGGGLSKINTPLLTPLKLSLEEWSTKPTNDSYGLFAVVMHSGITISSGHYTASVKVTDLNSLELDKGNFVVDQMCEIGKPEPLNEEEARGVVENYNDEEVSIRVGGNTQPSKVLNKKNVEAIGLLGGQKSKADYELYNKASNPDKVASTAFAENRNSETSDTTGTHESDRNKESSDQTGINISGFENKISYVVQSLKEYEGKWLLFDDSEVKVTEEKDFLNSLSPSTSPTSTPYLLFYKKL
ATP-dependent 6-phosphofructokinase (Trypanosoma brucei brucei), sequence (O15648 whole entry, looked up): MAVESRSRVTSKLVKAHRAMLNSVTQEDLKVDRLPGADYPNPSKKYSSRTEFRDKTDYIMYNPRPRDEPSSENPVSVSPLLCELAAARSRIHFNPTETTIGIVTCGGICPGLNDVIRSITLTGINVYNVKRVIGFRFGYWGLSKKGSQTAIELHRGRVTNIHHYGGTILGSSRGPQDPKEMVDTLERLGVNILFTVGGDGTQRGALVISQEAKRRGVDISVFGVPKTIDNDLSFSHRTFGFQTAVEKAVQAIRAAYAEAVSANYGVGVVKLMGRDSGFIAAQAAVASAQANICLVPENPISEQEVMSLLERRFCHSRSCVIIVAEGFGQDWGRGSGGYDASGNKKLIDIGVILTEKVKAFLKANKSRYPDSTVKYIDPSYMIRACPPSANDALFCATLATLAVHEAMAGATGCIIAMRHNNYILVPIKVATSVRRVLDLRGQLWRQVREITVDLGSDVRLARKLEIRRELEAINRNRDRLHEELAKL

For `C#C[C@]1(O)CC[C@@H]2[C@H]3CCC4=CCCC[C@@H]4[C@@H]3CC[C@@]21C`, in [1], the activity change, negative = inhibition was -4.16% (inactive). The values for the max response in experiment [1] (setting [6]) and in experiment [1] (setting [7]) were -7.9% and -10.1%, respectively. Further, in [2], the result was inactive. The Potency result (in experiment [3]; with 3D7; with C2A; in the experiment with CP201; with CP211; with CP237) was “inactive” throughout. Moreover, the Potency entry with CP252, with CP262, in the experiment with CP268, in the experiment on CP305, in the experiment with CP315 and in the experiment with CP329 was “inactive” in each case. Also, the Potency result with HB3, with JCK, in the experiment on PAD and in the experiment with PC49 was “inactive” in each case. The activity, negative = inhibition is 11.7% (inactive) in experiment [4] (parasite line A) and 0.61% (inactive) in experiment [4] (parasite line B).
As to `CCOC(=O)O[C@@H](C)OC(=O)[C@@H]1N2C(=O)[C@@H](NC(=O)[C@@H](N)c3ccccc3)[C@H]2SC1(C)C`, in experiment [1], the activity change, negative = inhibition was -1.29% (inactive). Moreover, the max response in experiment [1] (setting [6]) came to 3.59%; in experiment [1] (setting [7]) it was 0.724%. Further, the compound was classed as inactive in [2]. Besides, the Potency entry (in experiment [5]; in experiment [3]; in the experiment on 3D7; with C2A; with CP201; in the experiment with CP211) was “inactive” each time. Besides, the Potency result in the experiment with CP237, with CP252, in the experiment with CP262, with CP268, in the experiment on CP305 and in the experiment on CP315 was “inactive” each time. Moreover, the Potency entry in the experiment on CP329, in the experiment on HB3, with JCK, with PAD and with PC49 was “inactive” each time. Further, the results for the activity, negative = inhibition in experiment [4] (parasite line A) and in experiment [4] (parasite line B) were 6.23% (inactive) and 6.1% (inactive), respectively.
Regarding `CC(=O)O[C@H]1C[C@H]2CC[C@@H]3[C@@H](CC[C@]4(C)[C@H](OC(C)=O)[C@H]([N+]5(C)CCCCC5)C[C@@H]34)[C@]2(C)C[C@H]1[N+]1(C)CCCCC1`, the activity change, negative = inhibition in experiment [1] was -3.97% (inactive). Also, the values for the max response in experiment [1] (setting [6]) and in [1] (setting [7]) were 0.133% and -5.07%, respectively.
The like results for `C=CCO[C@@H](Cn1ccnc1)c1ccc(Cl)cc1Cl` were, in that order, -0.8% (inactive), -10.1% and -7.51%.
Regarding `NCCC[C@H](N)CC(=O)N[C@H]1CNC(=O)[C@@H]([C@@H]2C[C@H](O)N=C(N)N2)NC(=O)/C(=C/NC(N)=O)NC(=O)[C@@H](CO)NC(=O)[C@@H](CO)NC1=O` (β3hOrn-[Dap][dS][dS][ΔAla(Z-3-ureido)][X1]; lactam 1-C), in experiment [1], the activity change, negative = inhibition is 0.925% (inactive). For the same compound, the figures for the max response in [1] (setting [6]) and in experiment [1] (setting [7]) were -7.09% and -7.39%, respectively. Also, the Potency entry in [5] was “inactive”.
`CN[C@H]1[C@H](O)[C@@H](O[C@@H]2[C@H](O)[C@@H](O[C@H]3OC(CN)=CC[C@H]3N)[C@@H](N)C[C@H]2N)OC[C@@]1(C)O`: the activity change, negative = inhibition in [1] was 0.656% (inactive). For the same compound, the values for the max response in experiment [1] (setting [6]) and in experiment [1] (setting [7]) were -1.73% and -0.476%, respectively. The result in experiment [2] was inactive. Moreover, the Potency result (in experiment [5]; in experiment [3]; with 3D7; with C2A; with CP201; with CP211) was “inactive” each time. Further, the Potency result with CP237, in the experiment with CP252, in the experiment with CP262, in the experiment with CP268, in the experiment with CP305 and in the experiment with CP315 was “inactive” in each case. For the same compound, the Potency entry in the experiment on CP329, in the experiment on HB3, in the experiment on JCK, with PAD and with PC49 was “inactive” each time. Also, the activity, negative = inhibition was 3.71% (inactive) in experiment [4] (parasite line A) and 6.19% (inactive) in experiment [4] (parasite line B).
Consider `CCN(CCCCOC(=O)c1ccc(OC)c(OC)c1)[C@@H](C)Cc1ccc(OC)cc1`, for which the activity change, negative = inhibition in [1] was -1.1% (inactive). In addition, the max response is -7.41% in experiment [1] (setting [6]) and -6.28% in experiment [1] (setting [7]). In addition, the call in experiment [2] was inactive. In addition, the Potency entry (in experiment [5]; in experiment [3]; in the experiment on 3D7; in the experiment with C2A; in the experiment on CP211; with CP237) was “inactive” throughout. Besides, the Potency result with CP252, with CP268, in the experiment on CP315, with HB3, in the experiment with JCK and in the experiment on PAD was “inactive” throughout. Also, the Potency result in the experiment on PC49 was “inactive”. Moreover, the activity, negative = inhibition is -10.8% (inactive) in experiment [4] (parasite line A) and -8.1% (inactive) in experiment [4] (parasite line B).
